{"source": "PubChem BioAssay (NCATS)", "note": "Results filed as inconclusive are left out. Entries that show only a call come without a potency. The source made the active and inactive calls. Calls follow the shape of the dose curve; as a rule, active = well fitted inhibition curve with a large enough effect; inconclusive = small, poorly fitted or top-dose-only effect; inactive = flat fitted curve, though single readings scatter. Potency is read from the fitted curve at half-maximal effect."}
{"experiment": "P-glycoprotein substrates identified in KB-8-5-11 adenocarcinoma cell line, qHTS therapeutic library screen (AID 1346987); also: nearly all actives have a fitted effect of over 65% in size", "details": "KB-8-5-11 (P-gp overexpressing) viability, CellTiter-Glo, 72 h; series mostly up to 44.5 µM", "excerpt": "The ATP-binding cassette transporters P-glycoprotein (P-gp) is known to limit brain penetration of many chemotherapy drugs. […] As such, we developed a high-throughput screen (HTS) to identify substrates of P-gp from a series of chemical libraries including the National Center for Advancing Translational Sciences Pharmaceutical Collection NPC, 2,816 compounds), testing a total of 10,804 compounds, most of which have known mechanisms of action. We used the CellTiter-Glo viability assay to test library compounds against the parental KB-3-1 human cervical adenocarcinoma cell line and the colchicine-selected sub-line KB-8-5-11 that over-expresses P-gp. KB-8-5-11 cells were also tested in the presence of a P-gp inhibitor (tariquidar) to assess reversability of transporter-mediated resistance. Of the tested compounds, a total of 90 P-gp substrates were identified including 55 newly identified P-gp substrates. Substrates were confirmed using an orthogonal killing assay against HEK-293 cells transfected with P-gp. As exemplars, we confirmed that […] (cyclin-dependent kinase inhibitor); AT9283, (Janus kinase 2/3 inhibitor); ispinesib (kinesin spindle protein inhibitor); gedatolisib (PKI-587, phosphoinositide 3-kinase/mammalian target of rampamycin inhibitor); GSK-690693 (AKT inhibitor); and KW-2478 (heat shock protein 90 inhibitor) were substrates , and direct ATPase stimulation was assessed. ABCG2 was also found to confer high levels of resistance to AT9283, GSK-690693 and gedatolisib, while ispinesib, AT7519 and KW-2478 were weaker substrates.\nThe HeLa derivative cell line, KB-3-1, and its colchicine-selected, P-gp-overexpressing subline, KB-8-5-11 were maintained in DMEM with 10% FCS and Pen/Strep with glutamine at 37 degree C in 5% CO2. For KB-8-5-11 cells, colchicine was added to the medium at a concentration of 100 ng/mL. HEK-293 cells transfected with empty vector (pcDNA) or vector containing human ABCB1 (MDR-19) or ABCG2 (R-5) have been described previously (Robey, Lin, Qiu, Chan & Bates, 2011) and were maintained in EMEM supplemented with 10% FCS, Pen/Strep and glutamine with 2 mg/ml G418 to select for the expression of the transporter. Cultures were confirmed to be free of mycoplasma infection using the MycoAlert Mycoplasma Detection Kit (Lonza, Walkersville, MD). For the screen, assay medium was identical to culture medium except for KB-8-5-11 where colchicine was excluded from the medium.\nAll cell lines were plated into 1536-well plates at 500 cells/well in 5 uL media. Compounds were then pinned in dose-response using a 1536-head pin tool (Kalypsis, San Diego, CA) and plates were incubated at 37 degree C in 5% CO2 for an additional 72 h. CellTiter-Glo reagent (Promega) was dispensed into the wells, incubated for 5 min and luminescence was read on a ViewLux instrument (Perkin-Elmer). Cytotoxic compounds were defined as those that yielded a curve class of -1.1, -1.2, -2.1, -2.2, -2.3, or -2.4, a maximum response of >50% and an AC50 of < 10 uM. Cherry-picked hits from screening analysis were tested with both the KB pair of cell lines, and the pcDNA (empty vector control) and MDR-19 (P-gp overexpressing) pair were tested, in the absence and presence of tariquidar."}
{"smiles": "COc1cc(NCCCC(C)N)c2ncccc2c1", "note": "(stereo not given)", "Potency": "inactive"}
{"smiles": "CCCCCCCCCCCC(=O)OCC(O)CO", "note": "(stereo not given)", "Potency": "inactive"}
{"smiles": "COC(=O)C(CN)c1c[nH]c2ccc(OC)cc12", "note": "(stereo not given)", "Potency": "inactive"}
{"smiles": "O=C(O)/C=C/c1ccccc1", "Potency": "inactive"}
{"smiles": "FCOC(C(F)(F)F)C(F)(F)F", "Potency": "inactive"}
{"smiles": "CCc1cn([C@H]2C[C@H](O)[C@@H](CO)O2)c(=O)[nH]c1=O", "Potency": "inactive"}
{"smiles": "O.O.O.O.O.O.O.O=S(=O)([O-])[O-].[Co+2]", "Potency": "inactive"}
{"smiles": "CC(CC=O)CCCC(C)(C)O", "note": "(stereo not given)", "Potency": "inactive"}
{"smiles": "CCCCC[C@H](O)/C=C/[C@H]1[C@H](O)CC(=O)[C@@H]1C/C=C\\CCCC(=O)O", "Potency": "inactive"}
{"smiles": "N=C(N)c1ccc(/C=C/c2ccc(C(=N)N)cc2O)cc1", "Potency": "18.4 µM (active)"}
{"smiles": "CNC(=O)OCc1cccc(COC(=O)NC)n1", "Potency": "inactive"}
{"smiles": "OC[C@H]1O[C@@H]2O[C@H]3[C@H](O)[C@@H](O)[C@@H](O[C@H]4[C@H](O)[C@@H](O)[C@@H](O[C@H]5[C@H](O)[C@@H](O)[C@@H](O[C@H]6[C@H](O)[C@@H](O)[C@@H](O[C@H]7[C@H](O)[C@@H](O)[C@@H](O[C@H]1[C@H](O)[C@H]2O)O[C@@H]7CO)O[C@@H]6CO)O[C@@H]5CO)O[C@@H]4CO)O[C@@H]3CO", "Potency": "inactive"}
{"smiles": "CCOc1cc(-c2nccc3cc(OC)c(OC)cc23)cc(OCC)c1OCC", "Potency": "13 µM (active)"}
{"smiles": "NS(=O)(=O)c1cc2c(cc1Cl)NC(Cc1ccccc1)NS2(=O)=O", "note": "(stereo not given)", "Potency": "inactive"}
{"smiles": "C=CC[N@@+]12CC[C@@]34c5ccccc5N5/C=C6/[C@H]7C[C@H]8[C@@]9(CC[N@@+]8(CC=C)C/C7=C/CO)c7ccccc7N(/C=C(/[C@@H](C[C@@H]31)/C(=C\\CO)C2)[C@H]54)[C@@H]69", "Potency": "inactive"}
{"smiles": "CC(C)(C)NCC(O)c1ccc(O)c(CO)n1", "note": "(stereo not given)", "Potency": "inactive"}
{"smiles": "OC[C@H]1O[C@@](CO)(O[C@H]2O[C@H](CO)[C@@H](O)[C@H](O)[C@H]2O)[C@@H](O)[C@@H]1O", "Potency": "inactive"}
{"smiles": "CC1(C)[C@H]2CC[C@]1(C)[C@H](O)C2", "Potency": "inactive"}
{"smiles": "C=Cc1c(C)c2cc3nc(cc4[nH]c(cc5nc(cc1[nH]2)C(C)=C5CCC(=O)OC)c(CCC(=O)O)c4C)[C@@]1(C)C3=CC=C(C(=O)OC)[C@H]1C(=O)OC", "Potency": "inactive"}
{"smiles": "CC(=O)O[C@@H]1CC2CCC1(C)C2(C)C", "note": "(stereo not given in full)", "Potency": "inactive"}
{"smiles": "CC12CCC(C[N+](C)(CCC[N+](C)(C)C)C1)C2(C)C", "note": "(stereo not given)", "Potency": "inactive"}
{"smiles": "C=O", "Potency": "inactive"}
{"smiles": "O=C(O)CCC/C=C\\C[C@@H]1[C@@H](/C=C/[C@@H](O)COc2cccc(C(F)(F)F)c2)[C@H](O)C[C@@H]1O", "Potency": "inactive"}
{"smiles": "CCOC(=O)Oc1c(OC)cc(C(=O)O[C@@H]2C[C@@H]3CN4CCc5c([nH]c6cc(OC)ccc56)[C@H]4C[C@@H]3[C@H](C(=O)OC)[C@H]2OC)cc1OC", "Potency": "inactive"}
{"smiles": "CNC(=O)C[C@@H](N)C(=O)N[C@@H](C(=O)N[C@@H]1C(=O)N2[C@@H]1SC(C)(C)[C@@H]2C(=O)O)c1ccc(O)cc1", "Potency": "inactive"}
{"smiles": "CC1(O)CCC(C(C)(C)O)CC1", "note": "(stereo not given)", "Potency": "inactive"}
{"smiles": "CCN1C(=O)NC(c2ccccc2)C1=O", "note": "(stereo not given)", "Potency": "inactive"}
{"smiles": "COc1cc(C)c(/C=C/C(C)=C/C=C/C(C)=C/C(=O)O)c(C)c1C", "Potency": "inactive"}
{"smiles": "CO/N=C(\\C(=O)N[C@@H]1C(=O)N2C(C(=O)O)=C(C[N+]3(C)CCCC3)CS[C@H]12)c1csc(N)n1", "Potency": "inactive"}
{"smiles": "NC(=O)[C@@H]1CCCN1C(=O)[C@H](Cc1cnc[nH]1)NC(=O)[C@@H]1CCC(=O)N1", "Potency": "inactive"}
{"smiles": "O=C(CO)[C@@H](O)[C@H](O)[C@@H](O)C(=O)O", "Potency": "inactive"}
{"smiles": "OC1OC[C@@H](O)[C@H](O)[C@@H]1O", "note": "(stereo not given in full)", "Potency": "inactive"}
{"smiles": "CC[C@H]1OC(=O)C[C@@H](O)[C@H](C)[C@@H](O[C@@H]2O[C@H](C)[C@@H](O[C@H]3C[C@@](C)(O)[C@@H](O)[C@H](C)O3)[C@H](N(C)C)[C@H]2O)[C@@H](CC=O)C[C@@H](C)C(=O)/C=C/C(C)=C/[C@@H]1CO[C@@H]1O[C@H](C)[C@@H](O)[C@@H](OC)[C@H]1OC", "Potency": "inactive"}
{"smiles": "COc1c(O[C@@H]2O[C@H](CO)[C@@H](O)[C@H](O)[C@H]2O)cc2c(c1OC)-c1ccc(SC)c(=O)cc1[C@@H](NC(C)=O)CC2", "Potency": "inactive"}
{"smiles": "CC1=CC(=O)NS(=O)(=O)O1", "Potency": "inactive"}
{"smiles": "Cc1c(Cl)cccc1Nc1ncccc1C(=O)O", "Potency": "inactive"}
{"smiles": "CCC(=O)c1ccc2c(c1)N(CCCN1CCN(CCO)CC1)c1ccccc1S2", "Potency": "inactive"}
{"smiles": "O=C(O[C@H]1CN2CCC1CC2)N1CCc2ccccc2[C@@H]1c1ccccc1", "Potency": "inactive"}
{"smiles": "Oc1cc(O)cc(O)c1", "Potency": "inactive"}
{"smiles": "C[C@]12CC[C@@H]3c4ccc(O)cc4CC[C@H]3[C@@H]1CC[C@@H]2OP(=O)(O)O", "Potency": "20.6 µM (active)"}
